Cav32 inh: Cav3.2 calcium influx blockers – cell-based, Fluo-4 calcium fluorescence, FDSS, MLSMR library, primary screen; Voltage-dependent T-type calcium channel subunit alpha-1H (Homo sapiens), O95180; Cav3.2-expressing cells; stronger effect = lower value; B-score at 10 µM; actives 4% (n = 100,000);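 active = single-dose well whose peak fluorescence ratio is a statistical outlier from its plate by either plate-standardised score or position-corrected B-score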
CYP2C19 activ: human CYP2C19 activators, primary screen, biochemical, luminescence | Cytochrome P450 2C19 (Homo sapiens), P33261 | recombinant CYP2C19, luciferin-H EGE luminescence; stronger effect = higher value; 0 = fully inhibited enzyme, 1 = untreated enzyme | activation factor at 5 µM | 96,000 tested, under 10 active | AID 1025, 2008;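 active = activation factor of at least 2 at 5 µM in the primary screen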
CYP2C9 inhib: blockers of cytochrome P450 2C9 activity – biochemical, luminescence, ADME assay, primary screen | CYP2C9 Supersomes, luciferin-H conversion | actives 20% (n = 96,000) | inhibition, % at 5 µM | AID 777, 2007 | P11712;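 active = blocking of liver enzyme CYP2C9 beyond about 50% at 5 µM, limit read from the data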
CYP2C9 act: human CYP2C9 activators, primary screen, biochemical, luminescence | Cytochrome P450 2C9 (Homo sapiens), P11712 | recombinant CYP2C9, luciferin-H conversion; stronger effect = higher value; factor 1 = untreated enzyme, 0 = blocked | activation factor at 5 µM | actives 1.4% (n = 96,000) | AID 1024, 2008;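 active = activation factor of 2 or more for CYP2C9 at a 5 µM dose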
PTK2B oligo ant: antagonists of Pyk2 self-association, primary screen, Q293 cells, FERM NanoBiT luminescence, HTS; Protein-tyrosine kinase 2-beta (Homo sapiens), Q14289; stronger effect = lower value; z-score (the deposit names both 25 µM and 10 µM); actives 0.83% (n = 99,000); AID 1347419, 2020;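 active = Z-score of -3 or lower, scaled per plate to the spread of control and sample wells; inactive = z-score above -3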;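 note: negative z-score means lost luminescence so less FERM oligomerization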
CYP2C19 inh: blockers of cytochrome P450 2C19 activity – biochemical, luminescence, ADME assay, primary screen | P33261 | CYP2C19 Supersomes, luciferin-H EGE luminescence, 30 min | inhibition, % at 5 µM | actives 21% (n = 96,000) | AID 778, 2007;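 active = CYP2C19 inhibition above a set limit at 5 µM in the primary screen, cut at about 50% in these data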
A number is an active result; . = inactive; / = no result given. The list is not random: actives were taken first. Their share in the collection is about 27%.

SMILES	Cav32 inh	CYP2C19 activ	CYP2C9 inhib	CYP2C9 act	PTK2B oligo ant	CYP2C19 inh
C=CCOc1nc2c(c(=O)n(C)c(=O)n2C)n1Cc1ccccc1Cl	.	.	.	.	.	.
CC1=NN(c2ccc(F)cc2)C(=O)C1C(c1cccc(O)c1)c1c(C)[nH]n(-c2ccc(F)cc2)c1=O (centres undefined)	.	.	59	.	.	.
O=C(COc1ccccc1)N1CCN(C(=O)c2cccc(F)c2)CC1	.	.	.	.	.	.
CC1(C)NC(=O)N(CC(O)CN2CCCC2)C1=O (centres undefined)	.	.	.	.	.	.
COc1ccc(CNC(=O)c2cnc3cc(C)ccn3c2=O)cc1	.	.	.	.	/	62
COc1ccc(C2C(C(=O)N3CCN(c4ccccc4)CC3)c3ccccc3C(=O)N2C)cc1 (centres undefined)	.	/	/	/	.	/
CCCn1c(SCC(=O)NC(=O)Nc2ccc(C)cc2C)n[nH]c1=O	.	.	.	.	.	.
CN(C)C(=O)CN(c1ccc2c(c1)OCO2)S(C)(=O)=O	.	.	.	.	.	.
CC(=O)Nc1ccc(C(=O)N/N=C/c2ccccc2OC(=O)c2ccc(Cl)cc2)cc1	.	.	59.7	.	.	.
Cc1ccc(CNC(=O)C2CC(=O)N(c3ccc(OCC(=O)N4CCCC4)cc3)C2)cc1 (centres undefined)	.	/	/	/	.	/
CCc1ccc(/C=N/NC(=O)c2cc(-c3ccccc3OC)nc3ccccc23)s1	.	.	94	.	.	66
Fc1ccc(CNn2cnnc2SCc2ccc(F)cc2)cc1	.	/	/	/	.	/
COC(=O)C1=C[C@@H](C(=O)OC)[C@@H]2C3=C(C(=O)C2(C)C)[C@H](c2ccccc2)[C@@H]2C(=O)N(C)C(=O)[C@@H]2[C@@H]3C1	.	/	/	/	/	/
O=C(NC(NC(=O)c1ccccc1)c1ccccc1)c1ccccc1	.	.	.	.	.	.
CS(=O)(=O)N1CCCC(C(=O)N2CCc3ccccc3C2)C1 (centres undefined)	.	.	.	.	.	.
COc1cc(C(=O)NCc2ccc(C)cc2)ccc1OCc1c(C)noc1C	.	.	.	.	.	.
c1cc(-c2noc(CC3CCCCC3)n2)ccn1	.	.	77.0	.	.	98.8
CC1CCc2c(sc(NC(=O)C(=O)NCc3ccco3)c2C#N)C1 (centres undefined)	.	.	68	.	.	.
Cc1c(O)ccc(-c2[nH]ncc2-c2nc3ccccc3s2)c1O	.	.	69	.	.	87
C=CCn1c(CCNC(=O)c2cccs2)nnc1SCC(=O)Nc1cccc(Cl)c1C	.	.	.	.	.	.
COC(=O)CSc1nc(SCc2ccccc2Cl)nc2c1CCCC2	-5	.	69	.	.	.
Cc1c(Br)cc(C(=O)NC2CCCCC2)c(C)c1C	.	.	.	.	.	.
CCC(=O)N1CCc2cc(S(=O)(=O)NCCC(=O)N3CC=C(c4ccccc4)CC3)ccc21	.	.	.	.	.	.
CCN(CC)c1ccc(NC(=O)Nc2ccc(C(C)=O)cc2)cc1	.	.	.	.	.	.
COc1ccc(-c2cc(C3CCN(c4ccc(C(C)=O)cc4[N+](=O)[O-])CC3)[nH]n2)cc1	.	.	65.0	.	-3.25	84.2
SMILES	Cav32 inh	CYP2C19 activ	CYP2C9 inhib	CYP2C9 act	PTK2B oligo ant	CYP2C19 inh
O=C(CCCn1c(=O)oc2ccccc21)N1CCc2ccccc2C1	.	.	.	.	.	75
CC(=O)c1cccc(NC(=O)c2cccc(S(=O)(=O)N(C)C)c2)c1	.	.	.	.	.	.
Cc1nc2ccccc2n1CC(=O)N/N=C\c1ccccn1	.	.	.	.	.	.
CN(CC(=O)O)Cc1nc2ccccc2[nH]1	.	.	.	.	.	.
CCSc1nc2c(c(=O)[nH]1)C(C(C)C)C(C#N)=C(N)O2 (centres undefined)	.	.	.	.	/	.
Cc1ccc(S(=O)(=O)N2CCN(Cc3ccccc3C(F)(F)F)CC2)cc1	/	.	.	.	.	.
CCOC(=O)CC(N)c1ccc(OC)cc1 (centres undefined)	.	.	.	.	.	.
Cc1ccccc1N(CC(=O)NCCSC1CCCCC1)S(=O)(=O)c1ccccc1	-6.02	.	57.6	.	.	.
CCNC(=O)NCCc1c[nH]c2ccc(Cl)cc12	.	.	.	.	.	78.1
CCCC(=O)N1CCN(c2ccc(NC(=O)c3cc4ccccc4o3)cc2Cl)CC1	.	.	82	.	.	81
